SENP8 block-1: inhibitors of human SENP8 protease. recombinant SENP8, Nedd8 substrate fluorescence. inhibition, % at 20 µM. AID 602440. 360,000 compounds, 0.64% hits; in the data active = inhibition mostly above about 40%, no sharp cut-off; inactive = mostly below about 27%
Target sequence (Q96LD8 whole entry, looked up): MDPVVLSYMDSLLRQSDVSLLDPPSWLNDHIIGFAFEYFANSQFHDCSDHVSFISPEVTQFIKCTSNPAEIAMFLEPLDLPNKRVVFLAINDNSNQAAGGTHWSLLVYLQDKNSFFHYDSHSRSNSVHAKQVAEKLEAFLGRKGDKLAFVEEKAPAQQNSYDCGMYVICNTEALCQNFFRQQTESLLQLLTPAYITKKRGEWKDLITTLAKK
PPC-1+TRAIL kill: kills PPC-1 cancer cells in the presence of TRAIL | PPC-1 cells + TRAIL, ATPLite viability luminescence | AID 1443 | cell killing (% activity), % at 4 µM or 5 µM | 220,000 compounds, 0.41% hits;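 active = cell killing above 50% in the first pass at 4 µM, then a duplicate retest at 5 µM averaging 50% or more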;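 note: plate controls were cells with TRAIL plus DMSO for no effect and medium-only wells lacking cells for full effect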
C8 TRAIL sens: sensitizes caspase-8 expressing cells to TRAIL | NB7+C8 cells + TRAIL, ATPlite viability luminescence | inhibition (viability loss, TRAIL sensitization), % at 10 µM | 360,000 compounds, 1% hits | AID 624354;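 active = compounds causing at least 50% loss of cell viability in the single-dose screen, relative to plate controls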
SENP8 block-2: blocks the human protease SENP8; purified SENP8, Z-RLRGG-aminoluciferin cleavage, luminescence; 330,000 compounds, 1.2% hits; inhibition, % at 10 µM; Q96LD8; in the data active = inhibition above about 50%
SENP7 inh: blocks the human protease SENP7; Q9BQF6; 330,000 compounds, 1.5% hits; inhibition, % at 5 µM; recombinant SENP7, Z-RLRGG-aminoluciferin luminescence, 40 min;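 active = inhibition above about 50% at the single test dose, limit read from the data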;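 note: plate controls were DMSO with enzyme for no effect and no enzyme buffer wells for full effect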
SENP6 inh: blocks the human protease SENP6 | Q9GZR1 | Recombinant SENP6 catalytic domain, aminoluciferin luminescence | inhibition, % at 10 µM | 330,000 compounds, 1.8% hits | AID 2599;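 active = inhibition above about 50% at the single tested dose, limit read from the data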;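 note: plate controls were DMSO wells with enzyme for no effect and DMSO wells lacking enzyme for full effect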
SENP8 inh conf: SENP8 (human) inhibition, single concentration confirmation | inhibition, % at 25 µM | purified SENP8, Nedd8-AMC/pro-Nedd8 cleavage fluorescence, 30 min | 1,400 compounds, 15% hits | shares compounds with SENP8 block-1; in the data active = inhibition mostly above about 39%, no sharp cut-off; inactive = mostly below about 34%
* hit, by the source's call. Most compounds without a hit are left out; they make up all but 3% or so of the library.

For O=C(NCCc1ccccc1C(F)(F)F)c1cc(COc2ccccc2)on1 the results were SENP8 block-1 14 and C8 TRAIL sens -1.
Screening O=[N+]([O-])c1ccc(-[n+]2nc(-c3ccccc3)nn2-c2ccccc2)cc1 returned SENP8 block-1 50*, C8 TRAIL sens -2, SENP8 block-2 13, SENP7 inh 10, SENP6 inh -1 and SENP8 inh conf 45*.
`CCOc1ccc(C(c2c(C)[nH][nH]c2=O)c2c(C)[nH][nH]c2=O)cc1OC` gave SENP8 block-1 54*, PPC-1+TRAIL kill 5, C8 TRAIL sens -6, SENP8 block-2 -2, SENP7 inh 10, SENP6 inh -3 and SENP8 inh conf 35.
`O=C(O)CCCCNS(=O)(=O)c1ccc(Cl)c(C(F)(F)F)c1` gave SENP8 block-1 42*, PPC-1+TRAIL kill 14, C8 TRAIL sens -5, SENP8 block-2 -5, SENP7 inh -1, SENP6 inh -5 and SENP8 inh conf 8.
For COc1ccc(CN2CCC[C@]3(N[C@H](c4ccccc4)[C@@H]4C(=O)N(C)C(=O)[C@@H]43)C2=O)cc1 the results were SENP8 block-1 15 and C8 TRAIL sens -3.
Screening COc1ccc(NC(=O)NNc2cc(N3CCOCC3)nc(N3CCOCC3)n2)cc1 returned SENP8 block-1 44*, PPC-1+TRAIL kill 13, C8 TRAIL sens -9, SENP8 block-2 -3, SENP7 inh 1, SENP6 inh 25 and SENP8 inh conf 39.
Screening Cc1cc(C)cc(COc2ccc3c(C)c(CC(=O)O)c(=O)oc3c2C)c1 returned SENP8 block-1 -299, C8 TRAIL sens -8, SENP8 block-2 -3, SENP7 inh -4 and SENP6 inh -9.
`COc1cc(OC)c(NC(=O)[C@@H]2CCC(=O)N2C2OC(=O)c3c2ccc(OC)c3OC)cc1Cl` (stereo not given in full) gave SENP8 block-1 51*, C8 TRAIL sens -9, SENP8 block-2 1, SENP7 inh -10, SENP6 inh -2 and SENP8 inh conf 7.
For CCOC(=O)N1CCN(C(=O)c2cc3c(s2)-c2ccccc2OC3)CC1 the results were SENP8 block-1 -437, PPC-1+TRAIL kill -1, C8 TRAIL sens -9, SENP8 block-2 -1, SENP7 inh -1 and SENP6 inh -13.
`CCN(C(=O)COC(=O)c1cnc(C)cn1)C1CCCCC1` gave SENP8 block-1 40*, PPC-1+TRAIL kill 10, C8 TRAIL sens -6, SENP8 block-2 4, SENP7 inh 6, SENP6 inh 9 and SENP8 inh conf 4.
`CCN(CC)c1ccc(/C=N/NC(=O)c2cnccn2)cc1` gave SENP8 block-1 26, PPC-1+TRAIL kill 36, C8 TRAIL sens 21, SENP8 block-2 -13, SENP7 inh -7 and SENP6 inh -13.
For CCOC(=O)C1=C(O)C(=O)N(c2ccccc2)C1c1cccc([N+](=O)[O-])c1 (stereo not given) the results were SENP8 block-1 40*, PPC-1+TRAIL kill -2, C8 TRAIL sens 9, SENP8 block-2 7, SENP7 inh -1, SENP6 inh -22 and SENP8 inh conf 27.
Screening Cc1cc(N2CCOCC2)nc2ccc(NC(=O)C3CCCCC3)cc12 returned SENP8 block-1 -320 and C8 TRAIL sens 12.
`CCC(=O)N1Cc2cc(C(=O)Nc3nccs3)nc(-c3cccc(-c4ccccc4OC)c3)c2[C@H]1CCO` gave SENP8 block-1 4 and C8 TRAIL sens 13.
`O=C(CSc1nnc(CNC(=O)c2c(F)cccc2Cl)o1)NCc1ccccc1` gave SENP8 block-1 22, C8 TRAIL sens 13, SENP8 block-2 -9, SENP7 inh -17 and SENP6 inh -12.
O=C1C(=Cc2cccs2)C(=O)c2ccccc21 was read as SENP8 block-1 10, PPC-1+TRAIL kill -1, C8 TRAIL sens 1, SENP8 block-2 10, SENP7 inh 12 and SENP6 inh 31.

Assay outcomes from PubChem BioAssay.
